Where “and” joins values, the source holds several entries; their conditions need not be identical. Equal values may be shown once. About 2,000 (36%) of roughly 5,500 compounds were called active. Roughly 18% stayed inconclusive and do not appear here. Cut-off read from the data, not from the text of the source: active = normalized growth mostly below about 0.91 (no sharp cut-off); inconclusive = no clear call, values can overlap the other calls; inactive = mostly above about 0.92. Some of the results follow.
Assay: chemical genetic growth profiling, strain panel (AID 1159580);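 note: tested at 20 µM; growth read once vehicle control cultures reached saturation at 30 °C; 1 = growth at the plate median or of vehicle wells; lower values mean less growth of the strain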
Settings: growth OD

Measured: normalized growth

C=C1CCC(C2CC(=O)OC2=O)C(=O)CCC2C1CC2(C)C (centres undefined)
inactive: S. cerevisiae deletion strains, locus YAL021C, strain ccr4, hits give low values 0.991 | S. cerevisiae deletion strains, locus YAL026C, strain drs2, hits give low values 1 | S. cerevisiae deletion strains, locus YAL030W, strain snc1, hits give low values 1.01 | S. cerevisiae deletion strains, locus YBL061C, strain skt5, hits give low values 1 | S. cerevisiae deletion strains, locus YBR009C, strain hhf1, hits give low values 1 | S. cerevisiae deletion strains, locus YBR021W, strain FUR4, hits give low values 1 | S. cerevisiae deletion strains, locus YBR023C, strain chs3, hits give low values 1 | S. cerevisiae deletion strains, locus YBR171W, strain sec66, hits give low values 1 | S. cerevisiae deletion strains, locus YBR229C, strain ROT2, hits give low values 1.01 | S. cerevisiae deletion strains, locus YBR231C, strain swc5, hits give low values 1 | S. cerevisiae deletion strains, locus YBR279W, strain paf1, hits give low values 1.01 | S. cerevisiae deletion strains, locus YCL011C, strain gbp2, hits give low values 1 | S. cerevisiae deletion strains, locus YCL016C, strain dcc1, hits give low values 0.993 | S. cerevisiae deletion strains, locus YCL029C, strain bik1, hits give low values 1.02 | S. cerevisiae deletion strains, locus YCL069W, strain vba3, hits give low values 1.02 | S. cerevisiae deletion strains, locus YCR088W, strain abp1, hits give low values 1.01 | S. cerevisiae deletion strains, locus YDL005C, strain med2, hits give low values 1.01 | S. cerevisiae deletion strains, locus YDL035C, strain GPR1, hits give low values 0.995 | S. cerevisiae deletion strains, locus YDL040C, strain nat1, hits give low values 1.01 | S. cerevisiae deletion strains, locus YDL074C, strain BRE1, hits give low values 1.03 | S. cerevisiae deletion strains, locus YDL101C, strain DUN1, hits give low values 1.02 | S. cerevisiae deletion strains, locus YDL134C, strain PPH21, hits give low values 1.04 | S. cerevisiae deletion strains, locus YDL185W, strain tfp1, hits give low values 1.02 | S. cerevisiae deletion strains, locus YDL192W, strain arf1, hits give low values 1.01 | S. cerevisiae deletion strains, locus YDR001C, strain nth1, hits give low values 1 | S. cerevisiae deletion strains, locus YDR069C, strain doa4, hits give low values 0.988 | S. cerevisiae deletion strains, locus YDR101C, strain arx1, hits give low values 0.972 | S. cerevisiae deletion strains, locus YDR137W, strain rgp1, hits give low values 1.01 | S. cerevisiae deletion strains, locus YDR159W, strain sac3, hits give low values 0.97 | S. cerevisiae deletion strains, locus YDR162C, strain NBP2, hits give low values 1 | S. cerevisiae deletion strains, locus YDR195W, strain ref2 0.986 | S. cerevisiae deletion strains, locus YDR297W, strain sur2, hits give low values 1 | S. cerevisiae deletion strains, locus YDR318W, strain mcm21, hits give low values 1 | S. cerevisiae deletion strains, locus YDR334W, strain swr1, hits give low values 1 | S. cerevisiae deletion strains, locus YDR335W, strain msn5, hits give low values 1.02 | S. cerevisiae deletion strains, locus YDR388W, hits give low values 1 | S. cerevisiae deletion strains, locus YDR392W, strain spt3, hits give low values 0.876 | S. cerevisiae deletion strains, locus YDR502C, strain sam2, hits give low values 1.03 | S. cerevisiae deletion strains, locus YEL003W, strain gim4, hits give low values 1.01 | S. cerevisiae deletion strains, locus YEL037C, strain rad23, hits give low values 1.01 | S. cerevisiae deletion strains, locus YEL061C, strain CIN8 (second series), hits give low values 1.01 | S. cerevisiae deletion strains, locus YER015W, strain faa2, hits give low values 1.02 | S. cerevisiae deletion strains, locus YER016W, strain bim1, hits give low values 1 | S. cerevisiae deletion strains, locus YER110C, hits give low values 1.01 | S. cerevisiae deletion strains, locus YER111C, strain swi4, hits give low values 1.01 | S. cerevisiae deletion strains, locus YER155C, strain BEM2 (second series), hits give low values 0.983 | S. cerevisiae deletion strains, locus YER155C, strain BEM2, hits give low values 1.01 | S. cerevisiae deletion strains, locus YER167W, strain BCK2, hits give low values 1 | S. cerevisiae deletion strains, locus YFR010W, strain ubp6, hits give low values 1.01 | S. cerevisiae deletion strains, locus YGL078C, strain dbp3, hits give low values 1.03 | S. cerevisiae deletion strains, locus YGL086W, strain mad1, hits give low values 1.01 | S. cerevisiae deletion strains, locus YGL167C, strain pmr1, hits give low values 1.01 | S. cerevisiae deletion strains, locus YGL173C, strain kem1, hits give low values 1 | S. cerevisiae deletion strains, locus YGL227W, strain vid30, hits give low values 1.01 | S. cerevisiae deletion strains, locus YGL240W, strain doc1, hits give low values 0.987 | S. cerevisiae deletion strains, locus YGL248W, strain PDE1, hits give low values 1.04 | S. cerevisiae deletion strains, locus YGL253W, strain hxk2, hits give low values 1.03 | S. cerevisiae deletion strains, locus YGR078C, strain PAC10, hits give low values 1.04 | S. cerevisiae deletion strains, locus YGR135W, strain pre9, hits give low values 1.05 | S. cerevisiae deletion strains, locus YGR252W, strain gcn5, hits give low values 1.09 | S. cerevisiae deletion strains, locus YHR013C, strain ard1, hits give low values 1.01 | S. cerevisiae deletion strains, locus YHR027C, strain rpn1, hits give low values 1 | S. cerevisiae deletion strains, locus YHR030C, strain SLT2, hits give low values 0.975 | S. cerevisiae deletion strains, locus YHR079C, strain IRE1 (second series), hits give low values 1.01 | S. cerevisiae deletion strains, locus YHR079C, strain IRE1, hits give low values 0.974 | S. cerevisiae deletion strains, locus YHR094C, strain hxt1, hits give low values 0.995 | S. cerevisiae deletion strains, locus YHR129C, strain ARP1, hits give low values 1.02 | S. cerevisiae deletion strains, locus YHR142W, strain chs7, hits give low values 1.04 | S. cerevisiae deletion strains, locus YHR200W, strain rpn10, hits give low values 1.03 | S. cerevisiae deletion strains, locus YIL066C, strain RNR3, hits give low values 1.01 | S. cerevisiae deletion strains, locus YIL073C, strain SPO22, hits give low values 1.02 | S. cerevisiae deletion strains, locus YIL125W, strain kgd1, hits give low values 0.98 | S. cerevisiae deletion strains, locus YIR030C, strain dcg1, hits give low values 1.01 | S. cerevisiae deletion strains, locus YJL092W, strain hpr5, hits give low values 1.02 | S. cerevisiae deletion strains, locus YJL095W, strain BCK1 (second series), hits give low values 1 | S. cerevisiae deletion strains, locus YJL095W, strain BCK1, hits give low values 1.06 and 0.979 | S. cerevisiae deletion strains, locus YJL115W, strain asf1, hits give low values 0.999 | S. cerevisiae deletion strains, locus YJL129C, strain trk1, hits give low values 0.989 | S. cerevisiae deletion strains, locus YJL134W, strain LCB3, hits give low values 0.997 | S. cerevisiae deletion strains, locus YJL154C, strain vps35, hits give low values 1.02 | S. cerevisiae deletion strains, locus YJL164C, strain tpk1, hits give low values 1 | S. cerevisiae deletion strains, locus YJL166W, strain qcr8, hits give low values 1 | S. cerevisiae deletion strains, locus YJL168C, strain set2, hits give low values 1.02 | S. cerevisiae deletion strains, locus YJL187C, strain SWE1 (second series), hits give low values 1.04 | S. cerevisiae deletion strains, locus YJR066W, strain TOR1, hits give low values 0.929 | S. cerevisiae deletion strains, locus YJR075W, strain HOC1, hits give low values 1.02 | S. cerevisiae deletion strains, locus YKL009W, strain mrt4, hits give low values 1 | S. cerevisiae deletion strains, locus YKL068W, hits give low values 1 | S. cerevisiae deletion strains, locus YKL085W, strain MDH1 (second series), hits give low values 1 | S. cerevisiae deletion strains, locus YKL085W, strain MDH1, hits give low values 1 | S. cerevisiae deletion strains, locus YKL160W, strain elf1, hits give low values 1 | S. cerevisiae deletion strains, locus YKR001C, strain vps1, hits give low values 1 | S. cerevisiae deletion strains, locus YKR026C, strain gcn3, hits give low values 1.01 | S. cerevisiae deletion strains, locus YKR091W, strain srl3, hits give low values 1 | S. cerevisiae deletion strains, locus YLL001W, strain dnm1, hits give low values 1.01 | S. cerevisiae deletion strains, locus YLL026W, hits give low values 1 | S. cerevisiae deletion strains, locus YLL041C, strain sdh2, hits give low values 1.01 | S. cerevisiae deletion strains, locus YLR027C, strain aat2, hits give low values 1.02 | S. cerevisiae deletion strains, locus YLR039C, strain RIC1, hits give low values 1.04 | S. cerevisiae deletion strains, locus YLR058C, strain SHM2, hits give low values 1 | S. cerevisiae deletion strains, locus YLR102C, strain apc9, hits give low values 1.01 | S. cerevisiae deletion strains, locus YLR113W, strain HOG1, hits give low values 0.946 | S. cerevisiae deletion strains, locus YLR221C, strain rsa3, hits give low values 0.99 | S. cerevisiae deletion strains, locus YLR258W, strain gsy2, hits give low values 1.03 | S. cerevisiae deletion strains, locus YLR262C, strain YPT6 (second series), hits give low values 0.993 | S. cerevisiae deletion strains, locus YLR268W, strain sec22, hits give low values 0.975 | S. cerevisiae deletion strains, locus YLR320W, strain mms22, hits give low values 0.999 | S. cerevisiae deletion strains, locus YLR330W, strain CHS5, hits give low values 1.01 | S. cerevisiae deletion strains, locus YLR342W, strain FKS1, hits give low values 1 | S. cerevisiae deletion strains, locus YLR357W, strain rsc2, hits give low values 1.03 | S. cerevisiae deletion strains, locus YLR370C, strain arc18, hits give low values 1.01 | S. cerevisiae deletion strains, locus YLR371W, strain rom2, hits give low values 0.997 | S. cerevisiae deletion strains, locus YLR384C, strain iki3, hits give low values 1.01 | S. cerevisiae deletion strains, locus YLR418C, strain cdc73, hits give low values 1.09 | S. cerevisiae deletion strains, locus YML016C, strain PPZ1, hits give low values 1.01 | S. cerevisiae deletion strains, locus YML032C, strain rad52, hits give low values 0.999 | S. cerevisiae deletion strains, locus YML120C, strain ndi1, hits give low values 1 | S. cerevisiae deletion strains, locus YML124C, strain tub3, hits give low values 1 | S. cerevisiae deletion strains, locus YMR058W, strain fet3, hits give low values 1.02 | S. cerevisiae deletion strains, locus YMR078C, strain ctf18, hits give low values 1 | S. cerevisiae deletion strains, locus YMR125W, strain sto1, hits give low values 1 | S. cerevisiae deletion strains, locus YMR129W, hits give low values 1.01 | S. cerevisiae deletion strains, locus YMR205C, strain PFK2, hits give low values 0.98 | S. cerevisiae deletion strains, locus YMR223W, strain ubp8, hits give low values 1.01 | S. cerevisiae deletion strains, locus YMR231W, strain pep5, hits give low values 0.991 | S. cerevisiae deletion strains, locus YMR263W, strain SAP30, hits give low values 1.01 | S. cerevisiae deletion strains, locus YMR307W, strain GAS1, hits give low values 1.06 | S. cerevisiae deletion strains, locus YNL067W, strain RPL9B, hits give low values 1.02 | S. cerevisiae deletion strains, locus YNL071W, strain lat1, hits give low values 1.01 | S. cerevisiae deletion strains, locus YNL153C, strain GIM3, hits give low values 1.03 | S. cerevisiae deletion strains, locus YNL183C, strain NPR1, hits give low values 0.937 | S. cerevisiae deletion strains, locus YNL209W, strain ssb2, hits give low values 1 | S. cerevisiae deletion strains, locus YNL233W, strain BNI4, hits give low values 1.04 | S. cerevisiae deletion strains, locus YNL248C, strain rpa49, hits give low values 0.928 | S. cerevisiae deletion strains, locus YNL250W, strain rad50, hits give low values 1.03 | S. cerevisiae deletion strains, locus YNL271C, strain bni1, hits give low values 1.01 | S. cerevisiae deletion strains, locus YNL298W, strain CLA4, hits give low values 0.993 | S. cerevisiae deletion strains, locus YNL307C, strain MCK1, hits give low values 1.01 | S. cerevisiae deletion strains, locus YNL322C, strain KRE1 (second series), hits give low values 0.989 | S. cerevisiae deletion strains, locus YNR049C, strain mso1, hits give low values 1.01 | S. cerevisiae deletion strains, locus YNR052C, strain pop2, hits give low values 1.01 | S. cerevisiae deletion strains, locus YOL012C, strain htz1 0.988 | S. cerevisiae deletion strains, locus YOL147C, strain pex11, hits give low values 1 | S. cerevisiae deletion strains, locus YOR001W, strain rrp6, hits give low values 0.976 | S. cerevisiae deletion strains, locus YOR061W, strain CKA2, hits give low values 0.991 | S. cerevisiae deletion strains, locus YOR069W, strain VPS5, hits give low values 1.01 | S. cerevisiae deletion strains, locus YOR070C, strain gyp1, hits give low values 1.02 | S. cerevisiae deletion strains, locus YOR080W, strain dia2, hits give low values 0.993 | S. cerevisiae deletion strains, locus YOR083W, strain WHI5, hits give low values 0.997 | S. cerevisiae deletion strains, locus YOR106W, strain vam3, hits give low values 1.02 | S. cerevisiae deletion strains, locus YOR136W, strain idh2, hits give low values 1.01 | S. cerevisiae deletion strains, locus YOR144C, strain elg1, hits give low values 0.996 | S. cerevisiae deletion strains, locus YOR184W, strain ser1, hits give low values 0.98 | S. cerevisiae deletion strains, locus YOR231W, strain MKK1, hits give low values 0.964 | S. cerevisiae deletion strains, locus YOR265W, strain rbl2, hits give low values 0.995 | S. cerevisiae deletion strains, locus YOR270C, strain vph1, hits give low values 1.01 | S. cerevisiae deletion strains, locus YOR290C, strain snf2, hits give low values 0.952 | S. cerevisiae deletion strains, locus YOR316C, strain cot1, hits give low values 1.02 | S. cerevisiae deletion strains, locus YPL051W, strain arl3, hits give low values 1 | S. cerevisiae deletion strains, locus YPL078C, strain atp4, hits give low values 1 | S. cerevisiae deletion strains, locus YPL106C, strain sse1, hits give low values 1 | S. cerevisiae deletion strains, locus YPL240C, strain hsp82, hits give low values 1 | S. cerevisiae deletion strains, locus YPL256C, strain CLN2, hits give low values 0.962 | S. cerevisiae deletion strains, locus YPR119W, strain clb2, hits give low values 1 | S. cerevisiae deletion strains, locus YPR141C, strain kar3, hits give low values 1 | S. cerevisiae deletion strains, locus YPR163C, strain tif3, hits give low values 1 | S. cerevisiae deletion strains, locus YPR167C, strain met16, hits give low values 1 | S. cerevisiae deletion strains, strain wtn01, hits give low values 0.997 | S. cerevisiae strains, strain wild type, hits give low values 0.999

Source: PubChem BioAssay AID1159580 (chemical genetic matrix, 2015)
